# Records with an inconclusive call do not appear. Values without a mark were called inactive. Calls follow the shape of the dose curve; as a rule, active = well fitted activation curve with a large enough effect; inconclusive = small, poorly fitted or top-dose-only effect; inactive = flat fitted curve, though single readings scatter.
# Assay: qHTS for Inhibitors of Cell Surface uPA Generation: FP59 Counterscreen for Cherry-picked Compounds; also: 0% is about no effect
# Settings: FP59 anthrax toxin cytotoxicity counterscreen, cells; series mostly up to 115 µM; activity (protection from FP59): at the top concentration
row,Compound,activity (protection from FP59) [%]
1,c1csc(CN2CCOCC2)c1,-1.39
2,Cc1cccc(N2CCN(Cc3ccc(Br)o3)CC2)c1C,-1.14
3,O=C1[C@H]2[C@@H](c3ccc(F)cc3)N3C(=O)N(c4cccc(F)c4)C(=O)[C@@]3(Cc3ccc(Cl)cc3)[C@H]2C(=O)N1C1CCCCC1,-0.34
4,CCCCN(CC(=O)NCc1ccc(F)cc1)C(=O)c1ccco1,-1.31
5,C/C(=N\NC(=O)c1cccc([N+](=O)[O-])c1)c1cccnc1,-1.46
6,COc1ccc(CCN=c2c([N+](=O)[O-])nn(-c3cccc(C)c3)n2O)cc1OC,-0.651
7,O=S(=O)(/N=C(/c1ccccc1)N1CCOCC1)c1ccc(F)cc1F,-1.28
8,COc1ccc(CC(=O)NNS(=O)(=O)c2ccccc2[N+](=O)[O-])cc1OC,-1.49
9,COc1cc(/C=C(/C#N)C(=O)Nc2ccccc2)ccc1OCc1ccc(C(=O)O)cc1,0.218
10,Fc1ccc(NC(=S)N2CCCC(c3ccccc3)=N2)cc1,1.8
11,COc1ccc(Cl)cc1NC(=O)CSc1nc(=O)n(CCN(C)C)c2c1CCCC2,-1.62
12,Cc1ccc(CN2CCN(Cc3cc4ccccc4o3)CC2CCO)cc1 (stereo not given),-0.771
13,CC1CCCN(C(=O)c2ccc(CNc3c(N4CCCCC4)c(=O)c3=O)cc2)C1 (stereo not given),-1.34
14,CCc1ccc(NCc2nc(-c3ccccc3)no2)cc1,0.485
15,COc1cc(/C=N/NC(=O)c2cc(-c3ccco3)nc3ccccc23)cc(OC)c1O,-1.46
16,CC(=O)Nc1ccc(OS(=O)(=O)c2c(C)cc(C)cc2C)cc1,-1.2
17,CCc1c(C)sc(NC(=S)N2CC(C)OC(C)C2)c1C(=O)OC (stereo not given),1.16
18,CCOC(=O)[C@H]1[C@H]2COc3ccc(Br)cc3[C@@H]2N2C(=O)c3c(C)cc(C)cc3NC(=O)[C@@]12C,1.95
19,Cc1ccc2c(c1)N(CC(=O)NCCCc1ccccc1)C(=O)c1cccnc1O2,-1.38
20,NS(=O)(=O)c1ccc(CCNC(=O)c2ccc(Cl)s2)cc1,-1.27

row,Compound,activity (protection from FP59) [%]
1,COCCN1C(=O)C(=O)/C(=C(/O)c2ccc(S(=O)(=O)N3CCOCC3)cc2)C1c1cccc([N+](=O)[O-])c1 (stereo not given),-1.51
2,COc1ccc(C(=O)OCC(=O)N(C)C2CCS(=O)(=O)C2)cc1S(=O)(=O)N(C)Cc1ccccc1 (stereo not given),-1.36
3,NC(=O)c1cc2ccncc2c2ccccc12,0.728
4,COC(=O)[C@]1(Cc2ccccc2)N[C@H](CN(C)C(=O)Nc2ccccc2)[C@@H]2C(=O)N(Cc3ccccc3)C(=O)[C@@H]21,7.99
5,O=C(NCc1ccccn1)C1CCN(C(=O)c2cc3sccc3n2Cc2ccc(F)cc2)CC1,-1.21
6,O=C(Nc1cccc(-c2nn[nH]n2)c1)c1ccc(Cl)s1,-1.63
7,COc1ccc(C(=O)c2sc(Nc3ccccc3)nc2N)cc1,-1.2
8,O=C(O)CSc1nnc(COc2ccccc2)n1-c1ccccc1,-1.31
9,CCn1c2ccccc2c2n[nH]c(=S)nc21,-1.35
10,O=C(c1cc([N+](=O)[O-])cc([N+](=O)[O-])c1)N(c1ccccn1)c1ccccn1,-1.05
11,Cc1cnc(C(=O)OCC(=O)Nc2ccc3c(c2)OCCO3)cn1,-1.24
12,C=C(C(=O)O)C1CCC2(C)CCCC(C)(O)C2C1 (stereo not given),-1.31
13,CCOC(=O)C(CC)n1cnc2c(nnn2-c2ccccc2)c1=O (stereo not given),-0.667
14,COc1cccc(C2CC(c3ccc(C)cc3)n3ncnc3N2)c1 (stereo not given),-0.0008
15,COc1cccc(NC(=O)N2C3CCCC2CC(NC(C)=O)C3)c1 (stereo not given),-0.276
16,O=C(Nc1ccc(Cl)cn1)C1CCCN(c2ncnc3c2nc2n3CCCCC2)C1 (stereo not given),2.43
17,COC(=O)[C@@]1(Cc2ccc(F)cc2)[C@H]2c3cc(C(=O)N(C)C)n(Cc4c(CO)[nH]cc(C)c4=O)c3C[C@H]2CN1C(=O)c1ccccc1,-1.32
18,COc1ccccc1CCNC(=O)C(=O)NCC1OCCN1S(=O)(=O)c1ccc(OC)c(OC)c1 (stereo not given),-1.42
19,CC(=O)Oc1ccccc1C(=O)Nc1ccccc1C(=O)N1CCCC1,-1.41
20,COc1ccc(-n2ncc3c(=O)n(CC(=O)NC(C)C)cnc32)cc1,-1.39
